What was measured:
Experiment in all cases: relative growth (AUC of 72 h growth curve relative to DMSO control, dAUC) (ratio); higher = more growth (less inhibition), active = hit call of the paper
Details in all cases: 20 µM;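 active = growth AUC significantly below the DMSO wells by Dunnett test; inactive = the rest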
[1] = compound: C=CCOC(Cn1ccnc1)c1ccc(Cl)cc1Cl
Outline: (§1)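 Isolates from Icelandic stream sediments and Silwood Park soil, along with whole sediment communities, were grown in Luria–Bertani medium to carrying capacity and diluted 1:100 into 96-well plates with each chemical at 20 µM (1% DMSO). A600 was measured hourly for 72 h, and values were averaged over three biological replicates. Relative growth (dAUC) is the spline-integrated growth-curve area over the mean of the DMSO controls.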

[2] = compound: CC(=O)CC(c1ccccc1)c1c(O)c2ccccc2oc1=O
Outline: as §1

[3] = compound: CC1COc2ccccc2N1C(=O)C(Cl)Cl
Outline: as §1

[4] = compound: CCCCC(CC)CN1C(=O)[C@@H]2[C@H](C1=O)[C@@H]1C=C[C@H]2C1 (mixture of isomers)
Outline: as §1

[5] = compound: CCCCCCCCc1c(CC)nc2ncnn2c1N
Outline: as §1

[6] = compound: CCCCOCCOCCOCc1cc2c(cc1CCC)OCO2
Outline: as §1

[7] = compound: CCCOC(=O)NCCCN(C)C
Outline: as §1

[8] = compound: COC(=O)c1csc(C)c1S(=O)(=O)NC(=O)n1nc(OC)n(C)c1=O
Outline: as §1

[9] = compound: Cc1ccc(C(C)NC(=O)[C@@H](NC(=O)OC(C)C)C(C)C)cc1
Outline: as §1

[10] = compound: Cc1nn(C)c(Oc2ccccc2)c1/C=N/OCc1ccc(C(=O)OC(C)(C)C)cc1
Outline: as §1

[11] = compound: Cn1cc(C(=O)Nc2ccc(F)cc2-c2ccc(Cl)c(Cl)c2)c(C(F)F)n1
Outline: as §1

[12] = compound: Cn1cc(C(=O)Nc2ccccc2-c2cc(F)c(F)c(F)c2)c(C(F)F)n1
Outline: as §1

[13] = compound: O=C(NCc1ncc(C(F)(F)F)cc1Cl)c1c(Cl)cccc1Cl
Outline: as §1

[14] = compound: Oc1c(Cl)cc(Cl)c(Cl)c1Cc1c(O)c(Cl)cc(Cl)c1Cl
Outline: as §1

[15] = compound: S=C([S-])NCCNC(=S)[S-].S=C([S-])NCCNC(=S)[S-].[Mn+2].[Zn+2]
Outline: as §1

[16] = compound: c1ccc2[nH]c(-c3cscn3)nc2c1
Outline: as §1

Measured: relative growth

Paenibacillus 1 (Paenibacillus castaneae)
active: [1] 0.0487 | [14] 0.0147
inactive: [2] 0.878 | [3] 0.947 | [4] 0.923 | [5] 0.906 | [6] 1 | [7] 1.08 | [8] 1.03 | [9] 0.947 | [10] 0.866 | [11] 0.835 | [12] 1.01 | [13] 1.04 | [15] 0.978 | [16] 0.987

Pseudomonas 2 (Pseudomonas vancouverensis)
inactive: [1] 0.914 | [2] 1 | [3] 0.989 | [4] 1.01 | [5] 0.969 | [6] 0.974 | [7] 0.987 | [8] 1.02 | [9] 0.996 | [10] 1.11 | [11] 0.967 | [12] 1.01 | [13] 0.98 | [15] 0.947 | [16] 0.959
active: [14] 0.0738

Prolinoborus 1 (Prolinoborus fasciculus)
active: [1] 0.664 | [14] 0.0191
inactive: [2] 0.986 | [3] 0.921 | [4] 0.937 | [5] 0.883 | [6] 0.915 | [7] 1.04 | [8] 1.02 | [9] 1.02 | [10] 0.945 | [11] 0.947 | [12] 1.01 | [13] 0.999 | [15] 0.861 | [16] 0.964

Community 4
active: [14] 0.435
inactive: [1] 0.814 | [2] 0.952 | [3] 0.85 | [4] 0.807 | [5] 0.98 | [6] 0.824 | [7] 0.992 | [8] 1.09 | [9] 0.867 | [10] 1.11 | [11] 0.837 | [12] 1.1 | [13] 0.943 | [15] 1.13 | [16] 0.997

Microbacterium 1 (Microbacterium arborescens)
active: [14] 0.0384
inactive: [1] 0.965 | [2] 1.05 | [3] 0.934 | [4] 0.918 | [5] 0.98 | [6] 0.988 | [7] 1.02 | [8] 1.03 | [9] 0.968 | [10] 1.03 | [11] 1.04 | [12] 1.01 | [13] 1.05 | [15] 0.986 | [16] 0.983

Community 10
active: [14] 0.51
inactive: [1] 0.783 | [2] 0.872 | [3] 0.795 | [4] 0.665 | [5] 0.99 | [6] 0.777 | [7] 1.02 | [8] 0.965 | [9] 0.84 | [10] 0.714 | [11] 0.742 | [12] 1.03 | [13] 0.996 | [15] 1.11 | [16] 1.16

Oryzobacter 1 (Oryzobacter terrae)
inactive: [2] 1.04 | [3] 1.15 | [5] 1.07 | [6] 1.18 | [7] 1.02 | [8] 1.13 | [9] 1.09 | [10] 1.17 | [11] 1.12 | [12] 0.91 | [13] 1.06 | [15] 0.909 | [16] 1.15
1.27: [4]
active: [1] 0.0303 | [14] 0.00191

Argrobacterium 1 (Agrobacterium sp.)
active: [14] 0.705
inactive: [1] 1.11 | [2] 0.978 | [3] 1.03 | [4] 1.13 | [5] 1.04 | [6] 0.946 | [7] 0.985 | [8] 1.01 | [9] 1.01 | [10] 1.17 | [11] 0.953 | [12] 0.918 | [13] 1.02 | [15] 1.14 | [16] 0.852

Flavobacterium 2 (Flavobacterium succinicans)
active: [1] 0.489 | [14] 0.0105
inactive: [2] 0.983 | [3] 0.926 | [4] 0.916 | [5] 0.961 | [6] 0.976 | [7] 1.03 | [8] 1 | [9] 0.933 | [10] 0.952 | [11] 0.849 | [12] 0.962 | [13] 0.966 | [15] 1.13 | [16] 1.03

Serratia 1 (Serratia sp. 2015-2462-01)
active: [14] 0.00199
inactive: [1] 0.919 | [2] 0.952 | [3] 0.946 | [4] 0.932 | [5] 0.971 | [6] 0.954 | [7] 0.979 | [8] 0.99 | [9] 0.955 | [10] 0.973 | [11] 0.949 | [12] 1.02 | [13] 0.994 | [15] 1.06 | [16] 0.982

Bacillus 1 (Bacillus foraminis)
inactive: [1] 0.916 | [2] 1.09 | [3] 0.965 | [4] 1.04 | [5] 1.05 | [6] 1.03 | [7] 1.01 | [8] 1.11 | [9] 0.884 | [10] 1.07 | [11] 0.918 | [12] 1.06 | [13] 1.08 | [15] 1.05 | [16] 0.853
active: [14] 0.408

Pseudomonas 5 (Pseudomonas baetica)
active: [14] 0.501
inactive: [1] 0.962 | [2] 1.03 | [3] 1.08 | [4] 0.989 | [5] 1 | [6] 1.01 | [7] 0.994 | [8] 1.04 | [9] 1.02 | [10] 1.05 | [11] 0.995 | [12] 1.05 | [13] 1.05 | [15] 1.03 | [16] 0.951

Flavobacterium 1 (Flavobacterium glaciei)
inactive: [2] 1.03 | [3] 1.04 | [4] 1.05 | [5] 0.922 | [6] 0.986 | [7] 1.02 | [8] 0.979 | [9] 0.922 | [10] 0.849 | [11] 0.793 | [12] 1.05 | [13] 0.965 | [15] 0.895 | [16] 0.915
active: [1] 0.25 | [14] 0.0158

Community 7
inactive: [1] 0.922 | [2] 1.03 | [3] 0.994 | [4] 0.872 | [5] 1.03 | [6] 1.04 | [7] 1.12 | [8] 1.02 | [9] 1.08 | [10] 1 | [11] 1.06 | [12] 1.05 | [13] 1.07 | [14] 0.468 | [15] 1.12 | [16] 1.03

Pseudomonas 3 (Pseudomonas mandelii)
inactive: [1] 1.01 | [2] 1.06 | [3] 1.07 | [4] 1.05 | [5] 0.984 | [6] 1.04 | [7] 1.04 | [8] 1.04 | [9] 1.08 | [10] 1.09 | [11] 1.03 | [12] 1 | [13] 0.984 | [15] 0.907 | [16] 0.96
active: [14] 0.00168

Aeromonas 3 (Aeromonas popoffii)
active: [14] 0.00174
inactive: [1] 0.933 | [2] 0.992 | [3] 0.988 | [4] 0.988 | [5] 1 | [6] 1.04 | [7] 1.02 | [8] 1.03 | [9] 1.03 | [10] 1.01 | [11] 0.999 | [12] 1.04 | [13] 1.04 | [15] 1.11 | [16] 1.04

Source: the supplement of paper PMC12067926
